In the library only some 0.63% were active in any assay of this set; here they are far more common.
TSHR antagonist – Antagonists of the Thyroid Stimulating Hormone Receptor: HTS campaign. TSHR-expressing cells, TSH-stimulated cAMP HTRF, 2 h; active compounds read low. hit rate 0.2% among 330,000. activity change, negative = inhibition, % at 11.5 µM. AID 504810, 2011;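 active = activity change below a set negative limit, meaning inhibition stronger than a set level, cut at about -70% in these data; inconclusive = activity change between two set negative limits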
Target sequence (P16473 whole entry, looked up): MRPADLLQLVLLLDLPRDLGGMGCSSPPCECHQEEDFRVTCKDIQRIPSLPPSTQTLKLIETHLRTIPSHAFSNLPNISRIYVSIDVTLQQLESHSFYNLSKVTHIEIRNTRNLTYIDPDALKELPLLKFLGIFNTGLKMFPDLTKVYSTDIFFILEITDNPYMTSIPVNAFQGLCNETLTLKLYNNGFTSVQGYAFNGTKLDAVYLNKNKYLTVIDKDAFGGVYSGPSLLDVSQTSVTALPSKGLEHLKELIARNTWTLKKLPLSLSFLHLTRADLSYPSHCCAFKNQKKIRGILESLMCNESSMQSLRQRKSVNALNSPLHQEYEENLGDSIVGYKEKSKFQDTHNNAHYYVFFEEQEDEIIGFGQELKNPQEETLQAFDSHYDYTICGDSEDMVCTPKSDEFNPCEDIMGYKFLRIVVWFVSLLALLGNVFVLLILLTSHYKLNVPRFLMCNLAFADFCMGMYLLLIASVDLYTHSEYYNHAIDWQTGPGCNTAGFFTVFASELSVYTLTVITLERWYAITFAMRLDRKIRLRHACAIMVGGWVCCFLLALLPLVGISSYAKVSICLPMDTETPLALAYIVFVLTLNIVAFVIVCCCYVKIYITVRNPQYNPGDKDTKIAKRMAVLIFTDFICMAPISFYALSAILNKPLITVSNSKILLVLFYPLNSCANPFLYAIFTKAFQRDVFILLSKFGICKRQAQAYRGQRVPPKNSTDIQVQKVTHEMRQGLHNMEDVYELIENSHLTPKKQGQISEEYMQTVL
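Read-out is FRET at 665 nm (cryptate excitation 337 nm) from a cryptate-tagged anti-cAMP antibody, competed by cell cAMP against cAMP-d2. Compounds are tested on freshly harvested TSHR cells challenged with 4nM TSH (EC80) for 2 hours at 37 deg C.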
gsp ag – qHTS for Agonist of gsp, the Etiologic Mutation Responsible for Fibrous Dysplasia/McCune-Albright Syndrome: qHTS; gsp mutant cells, cAMP HTRF, 30 min; hit rate 0.13% among 340,000; Potency, µM (top dose mostly 76.9 µM), most hits filed as activators; active = well fitted activation curve with a large enough effect; inconclusive = small, poorly fitted or top-dose-only effect, or another doubt; inactive = no such curve, though single readings can be large or run the other way; cell line not stated here;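 note: phosphodiesterase inhibitor Ro 20-1724 added with compounds to block cAMP breakdown; nearly all actives have a fitted effect of over 60% in size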
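Cells stably selected in G418 were plated at 2000/well, grown 16-24 hr, then given compounds in DMSO with the PDE inhibitor […] (300 uM solution added) for 30 min at 37C; cAMP was read by HTRF.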
TCR activator – Activators of T cell receptors: qHTS campaign; primary human leukocytes, anti-CD3, IL-2 HTRF, 48 h; Potency, µM (doses to about 9.22 µM), hits mostly activators; 330,000 tested, under 10 active; AID 504894, 2011; active = well fitted activation curve with a large enough effect; inconclusive = small, poorly fitted or top-dose-only effect, or another doubt; inactive = no such curve, though single readings can be large or run the other way
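Using a-CD3 beads without co-stimulation, primary human leukocytes were exposed to compounds for 48 hr. An HTRF IL-2 kit measured the cytokine, with europium-to-d2 energy transfer producing emission at 665nm upon 320nm excitation.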
Pin1 inhibitor – qHTS Assay to Find Inhibitors of Pin1; hit rate 0.009% among 390,000; Potency, µM (titrated, usually from 115 µM), usual class: inhibitors; Peptidyl-prolyl cis-trans isomerase NIMA-interacting 1 (Homo sapiens), Q13526; Pin1 FP peptide displacement, HiFluor488, 10 min; active = well fitted inhibition curve with a large enough effect in the polarisation, with a control signal flat, not every such curve was filed as active; inconclusive = small, poorly fitted or top-dose-only effect, or effect the other way, or a change in a side signal; inactive = no such curve, though single readings can be large or run the other way; the % refers to the polarisation
gsp antag – qHTS for Antagonists of gsp, the Etiologic Mutation Responsible for Fibrous Dysplasia/McCune-Albright Syndrome: qHTS | gsp-mutant cells, cAMP HTRF, 30 min | Potency, µM (highest dose often 76.9 µM), actives largely listed as inhibitors | hit rate 0.4% among 340,000 | AID 624288, 2012; calls by dose curve; cell line not stated here;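 note: intracellular cAMP measured with PDE inhibitor Ro 20-1724 present during compound exposure; nearly all actives have a fitted effect of over 65% in size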
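Measurement of cellular cAMP by homogeneous time-resolved fluorescence following a 30 min compound exposure at 37C. The PDE inhibitor […] was present throughout; the assay buffer was DPBS with 0.05% BSA and 0.005% Tween 20.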
Large screens that a line does not name were inactive.

CC12CCC(O)CC1CCC1C2CCC2(C)C(C3=CC(=O)OC3)CCC12O (stereo not drawn)	none (no result: TSHR antagonist)
CN1C(=O)C(Cc2nc3ccccc3c(=O)n2-c2ccccc2)c2ccccc21 (stereo not drawn)	gsp antag 35µM
CNc1ccc2oc(C[C@H]3O[C@@]4(CC[C@H]3C)O[C@H]([C@H](C)C(=O)c3ccc[nH]3)[C@H](C)C[C@H]4C)nc2c1C(=O)O	TSHR antagonist -90, gsp antag inconclusive (no result: gsp ag)
CN(C)CCC=C1c2ccccc2CCc2ccccc21	gsp antag 20µM (no result: gsp ag)
Cc1cc2c(cc(C(=O)N3CCC(C(=O)NC4CCCC4)CC3)n2Cc2c(F)cccc2Cl)o1	gsp antag 35µM
O=c1[nH]c(=O)n(CCc2ccc(F)cc2)c(O)c1C=NCCCn1ccnc1	Pin1 inhibitor inconclusive
O=C1Nc2ccccc2C1Cc1nc2ccccc2c(=O)n1-c1ccccc1 (stereo not drawn)	none
C[C@]12CC[C@H]3C(CCC4(O)CC(O)CC[C@]34C=O)C1=CC[C@H]2c1ccc(=O)oc1 (stereo partly drawn)	TSHR antagonist inconclusive
CNc1cc(Cl)c2nonc2c1[N+](=O)[O-]	TSHR antagonist -89
CC(C)OCCCNC(=O)c1c(N)n(Cc2cccs2)c2nc3ccccc3nc12	Pin1 inhibitor inconclusive
CCn1c(O)c(/C=N/NC(=O)c2ccncc2)c(=O)n(CC)c1=S	Pin1 inhibitor inconclusive
Cc1ccc2c(C)c3ccc4ccccc4c3c[n+]2c1	gsp ag inconclusive, gsp antag 50µM (no result: TSHR antagonist)
CC(=O)Nc1ccccc1C(=O)OCc1cccc(F)c1	none
O=[N+]([O-])c1ccc(N2CCOCC2)c2ccncc12	none
CCCCCCCCCOc1ccc2[nH]cc(CCN)c2c1	none (no result: gsp ag, TCR activator, Pin1 inhibitor, gsp antag)
C=C(C)C(Cc1c(OC)ccc(C(=O)/C=C/c2ccc(O)cc2)c1O)OO (stereo not drawn)	gsp antag 25µM (no result: gsp ag)
CC1(C)NCCN2C(=O)CSC21 (stereo not drawn)	none
C#C[C@]1(O)CC[C@H]2[C@@H]3CCC4=Cc5nc6nc7ccccc7n6cc5C[C@]4(C)[C@H]3CC[C@@]21C	Pin1 inhibitor inconclusive, gsp antag 32µM (no result: gsp ag)
CC1(C)C[C@H]2C=C(C=O)[C@]3(C=O)C[C@]3(C)[C@H]2C1	TSHR antagonist -87 (no result: gsp ag)
Nc1ccc(-c2ccccc2)cc1	none (no result: TSHR antagonist)
CC(=O)Nc1ccccc1C(=O)OCc1ccc(C(=O)c2ccccc2)cc1	gsp antag 1.8µM
Cc1nc2c(-c3ccc(F)cc3)c(C)nn2c(C)c1CCC(=O)N1CCC2(CC1)OCCO2	none
O=C(c1cc(-c2ccc(Cl)cc2)n(-c2ccc(Cl)cc2Cl)n1)N1CCOCC1	none
C=CCn1c(O)c(C(C)=Nc2ccc(C(=O)O)cc2)c(=O)[nH]c1=O	none
CCS(=O)(=O)NCc1nnc2n1-c1ccc(Cl)cc1C(c1ccccc1)=NC2	none
CC12CCC(O)CC1CCC1C2CCC2(C)C(C3=CC(=O)OC3)C(O)CC12O (stereo not drawn)	none (no result: TSHR antagonist)
CN1CCN(c2ccc([N+](=O)[O-])c3no[n+]([O-])c23)CC1	TSHR antagonist -97, Pin1 inhibitor inconclusive, gsp antag inconclusive
CN1CCC(N(C)c2ncnc3ccc(Br)cc23)CC1	gsp ag 32µM
CC(=O)Nc1ccccc1C(=O)OCC(=O)c1ccc2ccccc2c1	gsp antag 25µM
N[C@@]1(C(=O)O)CC[C@@H](C(=O)O)C1	none (no result: gsp ag)
O=c1cccc2n1CC1CC2CN(Cc2ccc3c(c2)OCO3)C1 (stereo not drawn)	none
Nc1ccc(C2(c3ccc(N)cc3)c3ccccc3-c3ccccc32)cc1	TSHR antagonist -102
CCN1/C(=C/C=C/C2=[N+](CC)c3ccccc3C2(C)C)C(C)(C)c2ccccc21	none (no result: TSHR antagonist, TCR activator, Pin1 inhibitor, gsp antag)
CC(=NCCN(C)C)c1c(O)n(Cc2ccccc2)c(=O)[nH]c1=O	none
CN1/C(=C\C=C\C2=[N+](C)c3ccc4ccccc4c3C2(C)C)C(C)(C)c2ccccc21	TSHR antagonist -93 (no result: gsp ag, TCR activator, Pin1 inhibitor, gsp antag)
O=C1C(=O)c2ccccc2-c2ccccc21	TSHR antagonist inconclusive, gsp antag 18µM (no result: gsp ag, Pin1 inhibitor)
CN1Cc2ccccc2-n2nncc2C1	none (no result: TSHR antagonist, gsp ag)
C[C@H](CO)N1C[C@H](C)[C@@H](CN(C)Cc2ccc(-c3ccccc3)cc2)Oc2c(NC(=O)c3ccncc3)cccc2C1=O	gsp antag 32µM (no result: gsp ag)
CC(=O)O[C@H]1[C@H]2O[C@]23[C@@H]2CC[C@]4(O)C[C@@H](O)CC[C@]4(C)C2CC[C@]3(C)[C@H]1c1ccc(=O)oc1 (stereo partly drawn)	TSHR antagonist -79
CCC(=NCc1cccnc1)c1c(O)n(C2CCCCC2)c(=O)[nH]c1=O	none
C[C@@H]1CN([C@H](C)CO)C(=O)c2cc(NC(=O)Nc3ccc(C(F)(F)F)cc3)ccc2O[C@H]1CN(C)S(=O)(=O)c1cccs1	none (no result: gsp ag)
COC(=O)C1=C(c2ccc(-c3ccccc3)c(F)c2)C[C@@H]2CC[C@H]1N2C(=O)NCCOc1ccccc1	TSHR antagonist -89
O=C(CNC(=O)c1ccc(Cl)cc1)Nc1ccc(Br)cc1C(=O)c1ccccc1	gsp antag inconclusive
C=CCn1nc(C(=O)N2CCOCC2)cc1-c1sc(NC(=O)c2ccccc2)nc1C	gsp ag 22µM (no result: TSHR antagonist, TCR activator, Pin1 inhibitor, gsp antag)
Cc1ccccc1-[n+]1c(-c2ccccc2)cc(-c2ccccc2)cc1-c1ccccc1	TSHR antagonist -75 (no result: gsp ag)
O=C(CNC(=O)c1cccc(Cl)c1)Nc1ccc(Br)cc1C(=O)c1ccccc1	gsp antag 40µM
C[C@]12CC[C@H](O)C[C@H]1CC[C@@H]1[C@@H]2CC[C@]2(C)[C@@H](C3=CC(=O)OC3)CC[C@]12O	TSHR antagonist -78 (no result: gsp ag)
C[C@]12CC[C@H](O)C[C@H]1CC[C@@H]1[C@@H]2C[C@@H](O)[C@]2(C)[C@@H](C3=CC(=O)OC3)CC[C@]12O	TSHR antagonist -75 (no result: gsp ag)
O=C(c1ccc(Cl)cc1)C1CCCN(Cc2ccon2)C1 (stereo not drawn)	none
S=c1[nH]nc(-c2ccccc2)n1C1C=CCCC1 (stereo not drawn)	TSHR antagonist -71, gsp ag inconclusive

From PubChem BioAssay
